“And” between values parts separate entries of the source, which are not always exact repeats. Equal entries are not always repeated. The campaign covered roughly 5,500 compounds. About 2,000 (36%) were called active. Inconclusive results (about 18%) are left out. Cut-off read from the data, not from the text of the source: active = normalized growth mostly below about 0.91 (no sharp cut-off); inconclusive = no clear call, values can overlap the other calls; inactive = mostly above about 0.92. The list shows a part of the results.
Test: chemical genetic growth profiling, strain panel (AID 1159580);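 note: tested at 20 µM; growth read once vehicle control cultures reached saturation at 30 °C; 1 = growth at the plate median or of vehicle wells; lower values mean less growth of the strain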
Settings: S. cerevisiae deletion strains, growth OD

Measured: normalized growth

CN1CCCCC1c1ccc(-c2cccnc2)nc1 (stereo not given)
inactive: locus YAL013W, strain DEP1, active compounds read low 1.01 | locus YAL021C, strain ccr4, active compounds read low 0.987 | locus YAL026C, strain drs2, active compounds read low 0.965 | locus YAL030W, strain snc1, active compounds read low 0.984 | locus YBL061C, strain skt5, active compounds read low 0.975 | locus YBR009C, strain hhf1, active compounds read low 0.938 | locus YBR021W, strain FUR4, active compounds read low 1.1 | locus YBR023C, strain chs3, active compounds read low 0.99 | locus YBR171W, strain sec66, active compounds read low 0.971 | locus YBR229C, strain ROT2, active compounds read low 1.02 | locus YBR231C, strain swc5, active compounds read low 0.982 | locus YBR279W, strain paf1, active compounds read low 0.984 | locus YCL011C, strain gbp2, active compounds read low 0.964 | locus YCL016C, strain dcc1, active compounds read low 0.997 | locus YCL029C, strain bik1, active compounds read low 0.97 | locus YCL061C, strain MRC1, active compounds read low 0.98 | locus YCL069W, strain vba3, active compounds read low 0.979 | locus YCR088W, strain abp1, active compounds read low 0.994 | locus YDL005C, strain med2, active compounds read low 0.964 | locus YDL035C, strain GPR1, active compounds read low 1.01 | locus YDL040C, strain nat1, active compounds read low 0.983 | locus YDL074C, strain BRE1, active compounds read low 1.01 | locus YDL101C, strain DUN1, active compounds read low 1.02 | locus YDL134C, strain PPH21, active compounds read low 1.1 | locus YDL185W, strain tfp1, active compounds read low 0.959 | locus YDL192W, strain arf1, active compounds read low 0.983 | locus YDR001C, strain nth1, active compounds read low 0.962 | locus YDR069C, strain doa4, active compounds read low 0.962 | locus YDR101C, strain arx1, active compounds read low 0.999 | locus YDR137W, strain rgp1, active compounds read low 0.975 | locus YDR150W, strain NUM1, active compounds read low 1.01 | locus YDR159W, strain sac3, active compounds read low 0.927 | locus YDR162C, strain NBP2, active compounds read low 1.07 | locus YDR195W, strain ref2 0.929 | locus YDR297W, strain sur2, active compounds read low 0.967 | locus YDR318W, strain mcm21, active compounds read low 1 | locus YDR334W, strain swr1, active compounds read low 0.971 | locus YDR335W, strain msn5, active compounds read low 0.99 | locus YDR388W, active compounds read low 0.997 | locus YDR392W, strain spt3, active compounds read low 0.874 | locus YDR502C, strain sam2, active compounds read low 1.01 | locus YEL003W, strain gim4, active compounds read low 0.979 | locus YEL037C, strain rad23, active compounds read low 0.985 | locus YEL061C, strain CIN8 (second series), active compounds read low 0.97 | locus YEL061C, strain CIN8, active compounds read low 1.01 | locus YER015W, strain faa2, active compounds read low 0.965 | locus YER016W, strain bim1, active compounds read low 0.994 | locus YER110C, active compounds read low 1 | locus YER111C, strain swi4, active compounds read low 0.974 | locus YER155C, strain BEM2 (second series), active compounds read low 0.971 | locus YER155C, strain BEM2, active compounds read low 1.01 | locus YER167W, strain BCK2, active compounds read low 1.03 | locus YFR010W, strain ubp6, active compounds read low 0.969 | locus YGL078C, strain dbp3, active compounds read low 0.996 | locus YGL086W, strain mad1, active compounds read low 1.03 | locus YGL167C, strain pmr1, active compounds read low 0.956 | locus YGL173C, strain kem1, active compounds read low 0.973 | locus YGL227W, strain vid30, active compounds read low 0.97 | locus YGL240W, strain doc1, active compounds read low 0.965 | locus YGL248W, strain PDE1, active compounds read low 1.01 | locus YGL253W, strain hxk2, active compounds read low 0.992 | locus YGR135W, strain pre9, active compounds read low 0.981 | locus YGR229C, strain SMI1, active compounds read low 1.08 | locus YGR252W, strain gcn5, active compounds read low 1.05 | locus YHR013C, strain ard1, active compounds read low 0.929 | locus YHR027C, strain rpn1, active compounds read low 0.984 | locus YHR030C, strain SLT2, active compounds read low 0.995 and 1 | locus YHR079C, strain IRE1 (second series), active compounds read low 0.998 | locus YHR079C, strain IRE1, active compounds read low 0.988 | locus YHR094C, strain hxt1, active compounds read low 1.02 | locus YHR129C, strain ARP1, active compounds read low 1.02 | locus YHR142W, strain chs7, active compounds read low 1 | locus YHR200W, strain rpn10, active compounds read low 0.984 | locus YIL066C, strain RNR3, active compounds read low 1.05 | locus YIL073C, strain SPO22, active compounds read low 1.02 | locus YIL125W, strain kgd1, active compounds read low 0.998 | locus YIR030C, strain dcg1, active compounds read low 0.995 | locus YJL092W, strain hpr5, active compounds read low 0.985 | locus YJL095W, strain BCK1 (second series), active compounds read low 0.998 | locus YJL095W, strain BCK1, active compounds read low 1.07 and 1.03 | locus YJL115W, strain asf1, active compounds read low 0.991 | locus YJL129C, strain trk1, active compounds read low 0.983 | locus YJL134W, strain LCB3, active compounds read low 0.996 | locus YJL154C, strain vps35, active compounds read low 0.994 | locus YJL164C, strain tpk1, active compounds read low 1.02 | locus YJL166W, strain qcr8, active compounds read low 0.983 | locus YJL168C, strain set2, active compounds read low 0.996 | locus YJL187C, strain SWE1 (second series), active compounds read low 1.04 | locus YJL187C, strain SWE1, active compounds read low 0.979 | locus YJR043C, strain POL32, active compounds read low 1.04 | locus YJR066W, strain TOR1, active compounds read low 0.951 | locus YKL009W, strain mrt4, active compounds read low 0.986 | locus YKL068W, active compounds read low 0.997 | locus YKL085W, strain MDH1 (second series), active compounds read low 1.01 | locus YKL085W, strain MDH1, active compounds read low 1.01 | locus YKL160W, strain elf1, active compounds read low 1.01 | locus YKL190W, strain CNB1, active compounds read low 1.02 | locus YKR001C, strain vps1, active compounds read low 0.996 | locus YKR026C, strain gcn3, active compounds read low 0.967 | locus YKR091W, strain srl3, active compounds read low 0.969 | locus YLL001W, strain dnm1, active compounds read low 1 | locus YLL026W, active compounds read low 1 | locus YLL041C, strain sdh2, active compounds read low 0.991 | locus YLR027C, strain aat2, active compounds read low 0.979 | locus YLR039C, strain RIC1, active compounds read low 1.07 | locus YLR058C, strain SHM2, active compounds read low 1.02 | locus YLR102C, strain apc9, active compounds read low 0.999 | locus YLR113W, strain HOG1, active compounds read low 1.03 | locus YLR221C, strain rsa3, active compounds read low 0.994 | locus YLR258W, strain gsy2, active compounds read low 0.985 | locus YLR262C, strain YPT6 (second series), active compounds read low 1.01 | locus YLR262C, strain YPT6, active compounds read low 1.04 | locus YLR268W, strain sec22, active compounds read low 1.01 | locus YLR320W, strain mms22, active compounds read low 0.993 | locus YLR330W, strain CHS5, active compounds read low 1.01 | locus YLR342W, strain FKS1 (second series), active compounds read low 1.06 | locus YLR342W, strain FKS1, active compounds read low 0.971 | locus YLR357W, strain rsc2, active compounds read low 0.968 | locus YLR370C, strain arc18, active compounds read low 0.966 | locus YLR371W, strain rom2, active compounds read low 0.971 | locus YLR384C, strain iki3, active compounds read low 0.993 | locus YLR418C, strain cdc73, active compounds read low 1.05 | locus YML016C, strain PPZ1, active compounds read low 1.01 | locus YML032C, strain rad52, active compounds read low 0.997 | locus YML120C, strain ndi1, active compounds read low 0.984 | locus YML124C, strain tub3, active compounds read low 0.998 | locus YMR058W, strain fet3, active compounds read low 0.97 | locus YMR078C, strain ctf18, active compounds read low 0.999 | locus YMR125W, strain sto1, active compounds read low 0.942 | locus YMR129W, active compounds read low 0.974 | locus YMR205C, strain PFK2, active compounds read low 0.934 | locus YMR223W, strain ubp8, active compounds read low 0.987 | locus YMR231W, strain pep5, active compounds read low 0.967 | locus YMR307W, strain GAS1, active compounds read low 1.19 | locus YNL067W, strain RPL9B, active compounds read low 1.05 | locus YNL071W, strain lat1, active compounds read low 0.993 | locus YNL183C, strain NPR1, active compounds read low 0.979 | locus YNL209W, strain ssb2, active compounds read low 0.966 | locus YNL233W, strain BNI4, active compounds read low 1.07 | locus YNL248C, strain rpa49, active compounds read low 1.02 | locus YNL250W, strain rad50, active compounds read low 0.988 | locus YNL271C, strain bni1, active compounds read low 0.988 | locus YNL298W, strain CLA4, active compounds read low 1 | locus YNL307C, strain MCK1, active compounds read low 1 | locus YNL322C, strain KRE1 (second series), active compounds read low 0.971 | locus YNR049C, strain mso1, active compounds read low 0.986 | locus YNR052C, strain pop2, active compounds read low 0.993 | locus YOL006C, strain TOP1, active compounds read low 1.11 | locus YOL012C, strain htz1 1.24 | locus YOL147C, strain pex11, active compounds read low 1.01 | locus YOR001W, strain rrp6, active compounds read low 1.02 | locus YOR061W, strain CKA2, active compounds read low 1.01 | locus YOR069W, strain VPS5, active compounds read low 1 | locus YOR070C, strain gyp1, active compounds read low 0.997 | locus YOR080W, strain dia2, active compounds read low 0.966 | locus YOR083W, strain WHI5, active compounds read low 1.01 | locus YOR106W, strain vam3, active compounds read low 1 | locus YOR136W, strain idh2, active compounds read low 0.995 | locus YOR144C, strain elg1, active compounds read low 1.01 | locus YOR184W, strain ser1, active compounds read low 1.02 | locus YOR231W, strain MKK1, active compounds read low 0.992 | locus YOR265W, strain rbl2, active compounds read low 1.01 | locus YOR270C, strain vph1, active compounds read low 0.974 | locus YOR290C, strain snf2, active compounds read low 0.923 | locus YOR316C, strain cot1, active compounds read low 0.99 | locus YPL051W, strain arl3, active compounds read low 1.01 | locus YPL078C, strain atp4, active compounds read low 0.999 | locus YPL106C, strain sse1, active compounds read low 0.934 | locus YPL240C, strain hsp82, active compounds read low 0.981 | locus YPL256C, strain CLN2, active compounds read low 0.977 | locus YPR119W, strain clb2, active compounds read low 1 | locus YPR141C, strain kar3, active compounds read low 0.986 | locus YPR163C, strain tif3, active compounds read low 0.998 | locus YPR167C, strain met16, active compounds read low 0.999 | strain wtn01, active compounds read low 0.983

Reference: PubChem BioAssay AID1159580 (chemical genetic matrix, 2015)
